In the library only some 6.8% were active in any assay of this set; here they are far more common.
HCV NS3h FP: hepatitis C NS3 helicase inhibition, primary screen; 1.6% of 16,000 active; NS3h Cy5-dT15 DNA binding, fluorescence polarization; inhibition, % at 100 µM;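 active means inhibition above the average over every tested compound plus 3 SD, cut at about 40% in these data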
Cy5 interf NS3h: enhances or quenches Cy5 fluorescence in NS3h assay; Cy5-dT15 DNA with NS3h, fluorescence interference; actives lie on both sides; signal over control mean, under 1 quenches; fluorescence interference ratio at 100 µM; 6% of 16,000 active; AID 720488;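 active means compound fluorescence over control fluorescence at most 0.8, a quencher, or at least a set upper limit, an enhancer; inactive means ratio between 0.8 and the set upper limit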
Of the large screens only hits and unclear results are named; the others gave an inactive call.

COc1cc(/C=N\N2C(=O)CSC2=S)ccc1OCCOc1cc(C)ccc1C(C)C	Cy5 interf NS3h 1.2
Cc1ccc(OCC(=O)Nc2ccc(C)c(C)c2)cc1	none
CCCCOc1ccc(NC(=O)CCSc2nccn2C)cc1	Cy5 interf NS3h 0.69
O=c1[nH]c2ccc(NS(=O)(=O)c3ccc(F)cc3)cc2[nH]1	none
O=C(Nc1ccccc1O)c1ccc2c(c1)C(=O)N(c1cccc(C(=O)c3ccccc3)c1)C2=O	none
COc1ccc(CCNC(=O)COc2ccc(OC)cc2)cc1	none
CNC(=O)CCC(=O)Nc1ccc(C)cc1C	none
O=C(CSCc1ccc(F)cc1)Nc1ccccc1	none
CCOc1cc(C=C2C(=O)NC(=O)NC2=O)ccc1OCCOc1ccccc1C	none
O=C(Nc1ccc2nn(-c3ccccc3)nc2c1)C(Cl)(Cl)Cl	Cy5 interf NS3h 0.69
COC(=O)CNC(=O)C1COc2ccccc2O1 (centres undefined)	Cy5 interf NS3h 1.2
COc1ccc(/C=C2/SC(=S)N(CCCC(=O)OCCN(C)C)C2=O)cc1	Cy5 interf NS3h 0.8
Cc1nc2cc(-c3ccco3)[nH]n2c(=O)c1C	Cy5 interf NS3h 0.77
O=C(Nc1c(F)cc(F)cc1Br)c1nc2nc(-c3ccccc3)cc(C(F)(F)F)n2n1	Cy5 interf NS3h 0.71
COC(=O)c1cc(NC(=O)c2ccc(OCc3ccccc3)cc2)cc(C(=O)OC)c1	none
COCCNC(=O)c1ccc([N+](=O)[O-])cc1	Cy5 interf NS3h 0.721
CC(=C(C#N)C#N)c1ccc2c(c1)OCCO2	none
O=C1NC(=Nc2cccnc2)S/C1=C\c1cccc(F)c1	Cy5 interf NS3h 0.805
Cc1ccc(-c2nc3cc(Cl)ccc3o2)cc1NC(=O)c1cccc(Cl)c1Cl	none
O=[N+]([O-])c1ccc(N2CCN(S(=O)(=O)c3ccccc3)CC2)cc1Sc1cccc2cccnc12	none
Cc1ccc(-c2ccc(/C=C3\C(=O)NN(c4ccccc4)C3=O)o2)c([N+](=O)[O-])c1	none
COc1cc(OC)c([N+](=O)[O-])cc1C=O	Cy5 interf NS3h 0.654
COc1ccc(C(=O)c2coc3ccc(O)cc23)cc1	none
CCNC(=O)C(=O)Nc1ccc(OCC)cc1	none
Cc1cc(C)c(S(=O)(=O)c2ccccc2C(C)(C)C)c(C)c1	none
COc1cc(/C=C2/SC(=S)N(c3ccccc3)C2=O)ccc1OC(=O)c1ccc(Cl)cc1	none
C=CCNC(=O)C(=O)Nc1ccc(C)cc1	none
CCOc1ccc(N(CC(=O)N(C)C)S(=O)(=O)c2ccc(SC)cc2)cc1	none
COC(=O)c1ccc(NC(=O)c2ccc(Cl)cc2)cc1	none
COc1ccccc1-n1cnc2nc[nH]c(=O)c21	none
Cc1ccc(-c2nc3ccccn3c2NC(=O)c2ccc(Cl)cc2)cc1	none
O=C(CSc1nc2ccc([N+](=O)[O-])cc2[nH]1)c1ccc2ccccc2c1	none
O=C(/C=C(\Cl)c1ccc([N+](=O)[O-])cc1)c1ccccc1	none
COc1ccc(NC(=O)c2cccc(Cl)c2)cc1Cl	Cy5 interf NS3h 0.7
COc1ccc(/C=C/C(=O)N2CCCCCC2)cc1Br	none
CCN1C(=O)/C(=C\c2ccc(-c3ccc(I)cc3)o2)SC1=S	Cy5 interf NS3h 0.72
C=CCc1ccccc1OCCOc1cccc(/C=C2/SC(=S)N(C)C2=O)c1	Cy5 interf NS3h 1.2
COc1cc(C=C2C(=O)NC(=O)NC2=O)ccc1OCCC(C)C	Cy5 interf NS3h 0.8
O=C(/C=C/c1cc(Br)cs1)Nc1cccc([N+](=O)[O-])c1	none
CCOc1ccc(NC(=O)CSc2nc3ccccc3[nH]2)cc1	none
Cc1ccc[n+](CC(=O)c2ccc(-c3ccccc3)cc2)c1	none
COc1ccc(C(=O)N(Cc2ccccc2)c2ccccn2)c(OC)c1	none
COc1ccc(CC(=O)Nc2ccc(C)c(NC(=O)c3ccccc3)c2)cc1OC	none
Cc1ccc(C(=O)/C=C(/N)C(F)(F)F)cc1	Cy5 interf NS3h 0.73
Nc1cccc(NC(=O)c2ccco2)c1	none
COc1ccc(Cl)cc1NC(=O)c1nn2c(c1Cl)NC(c1cccs1)CC2C(F)(F)F (centres undefined)	none
Cc1ccc(OCCOCCOc2ccc(Cl)cc2/C=C2/SC(=S)NC2=O)cc1	none
O=C(NC(NC(=O)C(c1ccccc1)c1ccccc1)c1cccc([N+](=O)[O-])c1)C(c1ccccc1)c1ccccc1	none
CN1CCN(C(=O)c2ccccc2NC(=O)c2cccnc2)CC1	none
COc1cc(NS(=O)(=O)c2c(C)cc(C)cc2C)c(OC)cc1Cl	none
COc1ccc(OC)c(N(CC(=O)N(Cc2ccccc2)Cc2ccccc2)S(C)(=O)=O)c1	none
COc1ccccc1C(=O)NCC(=O)O	none
